Results filed as inconclusive are left out. Activity calls are given as the source filed them. Cut-off not given; nearly all actives show AC50 up to about 23 µM.
experiment: growth inhibition of DIPG glioma cells, dose response, cell-based, SU-DIPG-XIII, MIPE5.0, CellTiter-Glo, qHTS (AID 1347064); settings: SU-DIPG-XIII viability, CellTiter-Glo ATP luminescence

Which outcome does the source give for `CC(C)NCC(O)COc1ccc(CCOCC2CC2)cc1` (centres undefined) here?
The outcome was “inactive”.

For `CN1CCC(=C2c3ccccc3C=Cc3ccccc32)CC1`, which outcome is on record?
Its outcome is “inactive”.

Which outcome does the source give for `Oc1ccc(C2CNCCc3c2cc(O)c(O)c3Cl)cc1` (centres undefined) here?
The outcome was “inactive”.

With `CCC1=C(C)CN(C(=O)NCCc2ccc(S(=O)(=O)NC(=O)NC3CCC(C)CC3)cc2)C1=O` (centres undefined) as the molecule, how does the outcome read?
Its outcome is “inactive”.

With `Cn1nnc2c(C(N)=O)ncn2c1=O` as the molecule, how does the outcome read?
Its outcome is “inactive”.

With `COc1ccc(C2CNC(=O)C2)cc1OC1CCCC1` (centres undefined) as the molecule, how does the outcome read?
Its outcome is “inactive”.

With `O=C(O)/C=C/c1ccc(Cn2ccnc2)cc1` as the molecule, how does the outcome read?
The outcome was “inactive”.

With `COc1ccc2nc(S(=O)Cc3ncc(C)c(OC)c3C)[nH]c2c1` (centres undefined) as the molecule, how does the outcome read?
Its outcome is “inactive”.

With `CCN1CCCC1CNC(=O)c1cc(S(=O)(=O)CC)c(N)cc1OC` (centres undefined) as the molecule, how does the outcome read?
The outcome was “inactive”.

Reference: PubChem BioAssay
